Rows were chosen to be rich in hits. Some 1% of all compounds tested hit in one or more screens of this group.
TSHR antagonist – Antagonists of the Thyroid Stimulating Hormone Receptor: HTS campaign; Thyrotropin receptor (Homo sapiens), P16473; TSHR-expressing cells, TSH-stimulated cAMP HTRF, 2 h; stronger effect = lower value; activity change, negative = inhibition, % at 11.5 µM; 0.2% of 330,000 active;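 active = activity change below a set negative limit, meaning inhibition stronger than a set level, cut at about -70% in these data; inconclusive = activity change between two set negative limits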; note: % is set by controls: 0 for no effect and ±100 for the full control effect
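TSHR-expressing cells, 200/well, pre-treated with compound, then stimulated with EC80 TSH (4nM final) for 2 hours at 37 deg C. cAMP measured by competitive HTRF: anti-cAMP cryptate antibody in lysis buffer plus cAMP-d2, read after 30 minutes at room temperature.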
FBPA coupling cs – qHTS Assay for Inhibitors of Fructose-1,6-bisphosphate Aldolase from Giardia Lamblia: Coupling assay counterscreen | activity change, negative = inhibition, % at 58.2 µM, hits read low | 0.67% of 290,000 active | coupling enzyme system counterscreen, AmpLite Red fluorescence; in the data active = activity change below about -30%; note: % is set by controls: 0 for no effect and ±100 for the full control effect
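Counterscreen of the coupled detection system alone, without aldolase: glyceraldehyde-3-phosphate coupling enzymes plus AmpLite Red readout. Compounds at 57.5 uM final, 10 min RT preincubation, 20 min RT reaction, fluorescence 525/598 nm.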
TCR activator – Activators of T cell receptors: qHTS campaign; primary human leukocytes, anti-CD3, IL-2 HTRF, 48 h; Potency, µM (top dose mostly 9.22 µM), for inactives: at the highest dose activation of IL-2 secretion, actives largely listed as activators; 330,000 tested, under 10 active; AID 504894, 2011; note: % of control where 0% means no effect
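IL-2 release read by HTRF sandwich (Eu cryptate donor, d2 acceptor, 665 nm emission) after 48 hr exposure of primary human leukocytes to compound together with anti-CD3 beads in the absence of co-stimulatory signals.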
NPSR antagonist – qHTS Assay for Antagonists of the Neuropeptide S Receptor: cAMP Signal Transduction; Q6W5P4; CHO-NPSR cells, cAMP TR-FRET, antagonist mode; Potency, µM (top dose mostly 38.3 µM), without a hit: top-dose activity change, negative = inhibition, most hits filed as inhibitors; 1% of 220,000 active; note: potency is the fitted concentration of half-maximal effect; % is set by controls: 0 for no effect and ±100 for the full control effect; nearly all actives have a fitted effect of over 50% in size
TRb SRC2 PPI – qHTS for Inhibitors of the Interaction of Thyroid Hormone Receptor and Steroid Receptor Coregulator 2. Thyroid hormone receptor beta (Homo sapiens), P10828. TRbeta-SRC2 peptide binding, fluorescence polarization; receptor liganded with 1 µM T3. Potency, µM (top dose mostly 106 µM), without a hit: at the top dose activity change, negative = inhibition, usual class: inhibitors. 0.065% of 280,000 active. AID 1469, 2008;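 note: potency is the fitted concentration of half-maximal effect; plate controls were bound peptide for no effect and peptide without receptor for full effect; nearly all actives have a fitted effect of over 50% in size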
Target sequence (P10828 whole entry, looked up): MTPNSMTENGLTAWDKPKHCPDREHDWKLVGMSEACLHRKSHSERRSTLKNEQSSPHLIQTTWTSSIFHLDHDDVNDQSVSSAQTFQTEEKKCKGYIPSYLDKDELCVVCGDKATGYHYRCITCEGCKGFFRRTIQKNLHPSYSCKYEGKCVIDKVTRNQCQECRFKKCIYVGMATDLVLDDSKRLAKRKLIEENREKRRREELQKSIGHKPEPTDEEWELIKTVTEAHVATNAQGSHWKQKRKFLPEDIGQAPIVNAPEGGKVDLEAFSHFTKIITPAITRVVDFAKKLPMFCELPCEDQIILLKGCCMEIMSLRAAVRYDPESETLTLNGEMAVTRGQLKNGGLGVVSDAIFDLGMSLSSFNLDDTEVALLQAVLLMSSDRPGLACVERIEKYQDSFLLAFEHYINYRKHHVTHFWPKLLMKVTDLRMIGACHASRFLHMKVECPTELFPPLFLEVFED
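Read-out is fluorescence polarization (555 nm excitation, 632 nm emission) of a Texas Red SRC2 coactivator peptide; loss of signal reflects blocked binding to human TRb ligand-binding domain in the presence of 1 uM T3.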
TR SRC2 fluor cs – Total Fluorescence Counterscreen for Inhibitors of the Interaction of Thyroid Hormone Receptor and Steroid Receptor Coregulator 2; Potency, µM (top dose mostly 106 µM), for inactives: top-dose fluorescence change, negative = quenching; 0.29% of 280,000 active; TRb/SRC2 Texas Red total fluorescence interference; AID 1479, 2009; active = well fitted curve in either direction with a large enough effect; inconclusive = small, poorly fitted or top-dose-only effect; note: potency is the fitted concentration of half-maximal effect; % is set by controls: 0 for no effect and ±100 for the full control effect
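Flags fluorescent or light-absorbing compounds by total fluorescence, S + 2P, at 555 nm excitation and 632 nm emission. Mixture: 20 nM Texas Red SRC2 peptide, 0.6 uM human TRb LBD, 1 uM T3, 5% DMSO; compound exposure 5 h at ambient temperature.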
* = called active by the depositor; ? = inconclusive; · = no result shown; ! = not confirmed by another sample; [ ] = another dose, or the depositor's remark. Unless noted, calls come from the whole dose curve; as a rule, active = well fitted curve in the direction sought with a large enough effect; inconclusive = small, poorly fitted or top-dose-only effect, or another doubt; inactive = no such curve, though single readings can be large; an effect the other way counts as inactive or inconclusive.

SMILES | TSHR antagonist | FBPA coupling cs | TCR activator | NPSR antagonist | TRb SRC2 PPI | TR SRC2 fluor cs
CC1(C)Cc2ccccc2/C(=C/C(=O)N2CCCCCC2)N1 | -11 | 0 | -6% | 7.9µM* | 1% | 1%
O=C(O)Cn1cc(/C=C/[N+](=O)[O-])c2ccccc21 | -18 | -4 | -8% | -48% | -4% | -1%
CCc1ccc(OCC(=O)NCC(c2ccc(Cl)cc2)N2CCOCC2)cc1 (configuration not stated) | · | · | · | · | -21% | 10µM*[quencher]
NNc1ccc2c(C(F)(F)F)cc(C(F)(F)F)nc2n1 | 16 | 0 | · | -1% | -14% | -1%
CCOC(=O)c1c(C)n(-c2ccccc2)c2ccc(OC(=O)c3cccc(Cl)c3)cc12 | · | · | · | · | 1% | -1%
CCOc1cc(CNCc2ccccc2)ccc1OCc1ccc(Cl)cc1 | 3 | -1 | -7% | · | · | ·
COc1ccc(S(=O)(=O)Nc2cc(Sc3ncn[nH]3)c(O)c3ccccc23)cc1 | -22 | -58* | · | ? | ? | -20%
CN(C)CCCNC(=O)c1ccc(-c2nc(-c3ccc(Cl)cc3)cs2)cc1 | 7 | 2 | 0% | 10µM* | -1% | 4%
Cc1cc(C)cc(NC(=O)CN2C(=O)COc3ccc(S(=O)(=O)Nc4ccccc4)cc32)c1 | · | · | · | · | 4% | -1%
COc1ccc(CN(CCC(c2ccccc2)c2ccc(OC(C)C)cc2)C(=O)CCl)cc1OC (configuration not stated) | -13 | -1 | 9%[46.1 µM] | 10µM* | -1% | -2%
COc1ccc(N2CCN(c3ccc(NC(=O)C4CCCCC4)cc3C#N)CC2)cc1 | 11 | 6 | 1% | -9%[46.1 µM] | 4% | 1%
COC(=O)CCC(=O)OC1(C)C(=O)C=C2C=C(C3CC3)N(C3CCCC3)C=C2C1=O (configuration not stated) | -9 | -35*! | 5% | 9% | 5%[11.2 µM] | -1%[11.2 µM]
COc1ccc(CN2CCCN(C)CC2)c(OC)c1C | -119* | -4 | 1% | · | · | ·
CCCN1C(=O)/C(=C\C=C2/C=CN(CC)c3ccccc32)SC1=S | 43 | -4 | 7%[46.1 µM] | 2µM* | -7%[53 µM] | ?
CCOC(=O)c1c(C)[nH]c(C)c1S(=O)(=O)N1CCCC(C(=O)N2CCN(c3cc(C)ccc3C)CC2)C1 (configuration not stated) | · | · | · | · | -3% | -11%
CCOc1ccc(S(=O)(=O)NCC(c2ccc(N(C)C)cc2)N2CCCC2)cc1 (configuration not stated) | · | · | · | · | -6% | 0%
O=C(CCCn1c(=O)c2cccn2c2ccccc21)NCCc1ccc(Cl)cc1 | · | · | · | · | 9% | -14%
CCCCCCCCCCCCCCCC(=O)NCC(COP(=O)([O-])OCC[N+](C)(C)C)OCC (configuration not stated) | 9 | · | · | 10µM* | -3% | 2%
CC(Sc1nc(=O)cc(N)n1CCc1ccccc1)C(=O)Nc1ccc(Cl)cc1 (configuration not stated) | · | · | · | · | 8% | 2%
CCCCn1c(NC(=O)c2ccc(Br)o2)c(S(=O)(=O)c2ccccc2)c2nc3ccccc3nc21 | -20 | -6 | -16% | 10µM* | ? | 1%
O=C(Cn1c(=O)oc2cc(S(=O)(=O)NC3CCCC3)ccc21)Nc1ccc(F)c(F)c1 | · | · | · | · | 5% | 3%
O=C1ON=C(c2ccccc2)/C1=C/c1ccc(-c2ccccc2[N+](=O)[O-])o1 | -20 | -7 | 12%[46.1 µM] | 7.9µM* | -2% | -6%
S=C(Nc1ccc2nc(-c3ccccn3)c(-c3ccccn3)nc2c1)N1CCOCC1 | 0 | -41* | -2% | 6% | ? | -8%
CN(C(=S)Nc1ccc(SC(F)F)cc1)c1ccc(O)cc1 | -4 | -34* | -5%[46.1 µM] | 3% | ? | -15%
NC(=O)C1CCN(C2=C(NS(=O)(=O)c3ccc(Cl)cc3)C(=O)c3ccccc3C2=O)CC1 | -4 | -30* | -5% | -16% | -2% | -5%
Cc1cc2cc(CCNC(=O)c3ccc(S(=O)(=O)N4CCCC4)cc3)c(=O)[nH]c2cc1C | -77* | -6 | -8% | · | · | ·
O=C(Cc1ccc(Cl)cc1)NCC(c1cccs1)S(=O)(=O)c1ccc(F)cc1 (configuration not stated) | · | · | · | · | -2% | -1%
